Only some compounds are listed: those with a hit (about 2.9% of all), similar ones and a draw of the others.
KLK7 zymogen act – proKLK7 (human) activation, primary screen. purified proKLK7, EDANS-DABCYL substrate fluorescence; 100% is mature enzyme control, 0% vehicle. activation, % at 7 µM. 0.9% of 370,000 active. AID 652039;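 active = activation above the mean of all tested compounds plus 3 SD, computed per campaign excluding outliers beyond control limits, cut at about 13% in these data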
ADAM17 inh – inhibits human ADAM17; recombinant ADAM17, EDANS/DABCYL FRET peptide cleavage; inhibition, % at 6.95 µM; 0.83% of 370,000 active;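 active = inhibition above the mean of compounds lying between control limits plus 3 SD, set per campaign, cut at about 8.5% in these data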;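 note: 0% = DMSO-only wells as the low control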
PLC-beta3 inh – PLC-beta3 (human) inhibition, primary screen | Q01970 | Purified PLC-beta3, fluorogenic substrate, fluorescence | inhibition, % at 12.2 µM | 0.18% of 370,000 active; in the data active = inhibition above about 11%;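 note: 0% = median of compound wells on plate and 100% = full blocker control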
ADAM10 inh – inhibits human ADAM10; 0.62% of 370,000 active; recombinant ADAM10, EDANS/DABCYL FRET peptide cleavage, 3 h; O14672; inhibition, % at 7 µM;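 active = inhibition above a per-campaign cutoff equal to the mean of compounds falling between control-based bounds plus 3 SD, cut at about 20% in these data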;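 note: 0% = DMSO wells while the 100% control is not disclosed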
PLC-gamma1 inh – inhibitors of human phospholipase C gamma1 | P19174 | purified PLC-gamma1, fluorogenic substrate, fluorescence | inhibition, % at 12.2 µM | 0.84% of 370,000 active; in the data active = inhibition above about 9.5%
Active calls of the source: *.

Screening O=C(Nc1c(F)cc(F)cc1Br)c1cc(S(=O)(=O)N2CCN(c3ccccn3)CC2)ccc1F returned KLK7 zymogen act -0.9, ADAM17 inh 0.3, PLC-beta3 inh -1.9, ADAM10 inh 2.3 and PLC-gamma1 inh -1.4.
C=CC[C@@H](CC(=O)N[C@H](CO)Cc1ccccc1)C(=O)N[C@H](COC(=O)[C@@H](CC=C)CC(=O)OC(C)(C)C)Cc1c[nH]c2ccccc12 was read as KLK7 zymogen act -0.3, ADAM17 inh 7.2, PLC-beta3 inh 2.2, ADAM10 inh 12.2 and PLC-gamma1 inh 4.4.
For COc1cc2c(cc1OC)CN(CC(=O)Nc1ccccc1C(=O)NCc1ccccc1)CC2 the results were KLK7 zymogen act 2.3, ADAM17 inh -2.0, PLC-beta3 inh -24.7, ADAM10 inh 1.4 and PLC-gamma1 inh -12.8.
For O=C1CC(NC(=O)C(F)(F)F)=NN1c1ccccc1 the results were KLK7 zymogen act -0.4, ADAM17 inh 1.4, PLC-beta3 inh 0.4, ADAM10 inh -4.4 and PLC-gamma1 inh -0.8.
`Cc1ccc(O)c(C(=O)c2cc(C#N)c(=O)n(-c3nccs3)c2)c1` gave KLK7 zymogen act 17.2*, ADAM17 inh -20.9, PLC-beta3 inh -164.9, ADAM10 inh -51.7 and PLC-gamma1 inh -113.1.
For Cc1cc(C)c2c(N)c(C(=O)Nc3ccc(F)cc3)sc2n1 the results were KLK7 zymogen act 1.4, ADAM17 inh -16.0, PLC-beta3 inh -105.4, ADAM10 inh -39.6 and PLC-gamma1 inh -82.6.
Cc1cccc(Cn2nc(C(C)(C)C)cc2C(=O)Nc2ccc(F)cc2)c1 was read as KLK7 zymogen act 0.2, ADAM17 inh 9.0*, PLC-beta3 inh -4.4, ADAM10 inh 25.3* and PLC-gamma1 inh 4.6.
For Clc1cccc(CSc2nnc(-c3c[nH]c4ccccc34)o2)c1 the results were KLK7 zymogen act 0.6, ADAM17 inh 4.2, PLC-beta3 inh -3.2, ADAM10 inh 21.2* and PLC-gamma1 inh 3.2.
Screening S=C(NN=C(c1ccccc1)c1ccccn1)N(Cc1ccccn1)Cc1ccccn1 returned KLK7 zymogen act 0.3, ADAM17 inh 71.8*, PLC-beta3 inh -10.2, ADAM10 inh 78.3* and PLC-gamma1 inh -12.0.
Screening CC(NC(=O)c1ccc(Br)cc1)c1ccc2c(c1)CCCC2 (stereo not given) returned KLK7 zymogen act 0.0, ADAM17 inh 1.1, PLC-beta3 inh 5.9, ADAM10 inh 0.6 and PLC-gamma1 inh 5.7.
For O=C1C=CC(=Nc2ccc3c(c2)C(=O)c2ccccc2-3)O1 the results were KLK7 zymogen act 0.1, ADAM17 inh 12.1*, PLC-beta3 inh -0.2, ADAM10 inh 10.7 and PLC-gamma1 inh 4.2.
For C[C@@H]1CCCCCCCCC(=O)OCCN(C(=O)OC(C)(C)C)[C@H](C)CCCCCCCCC(=O)OCCN1C(=O)OC(C)(C)C the results were KLK7 zymogen act -0.6, ADAM17 inh 8.0, PLC-beta3 inh 12.9*, ADAM10 inh -3.4 and PLC-gamma1 inh 6.8.
For Cc1noc(C)c1S(=O)(=O)N(C)C[C@@H]1OCc2cn(nn2)CCCC(=O)N([C@@H](C)CO)C[C@H]1C the results were KLK7 zymogen act -0.3, ADAM17 inh 7.1, PLC-beta3 inh 8.8, ADAM10 inh -0.4 and PLC-gamma1 inh 12.2*.
COC(=O)C1=CN(CC2CCCO2)C=C(C(=O)OC)C1c1ccccc1C(F)(F)F (stereo not given) was read as KLK7 zymogen act -17.6, ADAM17 inh -352.5, PLC-beta3 inh -416.2, ADAM10 inh inactive and PLC-gamma1 inh -335.2.
`O=C(OCc1ccccc1)N(CCCCN(CCCNCc1ccccc1)C(=O)OCc1ccccc1)CCCNCc1ccccc1` gave KLK7 zymogen act 0.4, ADAM17 inh 1.4, PLC-beta3 inh 4.5, ADAM10 inh 1.0 and PLC-gamma1 inh 10.0*.
Screening O=c1[nH]c(=S)[nH]c2c1C(c1ccc(Br)cc1)c1c([nH]c(=S)[nH]c1=O)O2 returned KLK7 zymogen act 0.5, ADAM17 inh -1.9, PLC-beta3 inh -4.0, ADAM10 inh 11.0 and PLC-gamma1 inh 24.0*.
`CO[C@@H]1CN(C)C(=O)c2ccc(NC(=O)c3ccccc3F)cc2OC[C@@H](C)N(CC2CCOCC2)C[C@@H]1C` gave KLK7 zymogen act -0.3, ADAM17 inh 5.3, PLC-beta3 inh 10.9*, ADAM10 inh 6.2 and PLC-gamma1 inh 2.6.
`Cc1ccccc1N1CCN(C2CCCN(C(=O)c3noc4c3CCCC4)C2)CC1` (stereo not given) gave KLK7 zymogen act 0.3, ADAM17 inh 3.8, PLC-beta3 inh -8.5, ADAM10 inh -0.3 and PLC-gamma1 inh 2.2.
For Cc1oc2cc([N+](=O)[O-])c(O)c([N+](=O)[O-])c2c1C(=O)c1ccc(Cl)cc1 the results were KLK7 zymogen act 0.2, ADAM17 inh 7.5, PLC-beta3 inh 11.1*, ADAM10 inh 18.1 and PLC-gamma1 inh 10.4*.
`COc1ccc(CC(=O)NC2CCN(Cc3nnnn3C(C)(C)C)CC2)cc1OC` gave KLK7 zymogen act -0.1, ADAM17 inh 4.1, PLC-beta3 inh 5.0, ADAM10 inh 4.5 and PLC-gamma1 inh -3.5.
For Cc1ccc(NCc2nnc(SCC(=O)c3ccccc3)n2Cc2ccco2)c(C)c1 the results were KLK7 zymogen act 0.3, ADAM17 inh 0.3, PLC-beta3 inh -9.4, ADAM10 inh 28.7* and PLC-gamma1 inh -3.4.
`COc1ccc(CC(=O)Nc2ccc(-c3cn4ccccc4n3)cc2)cc1` gave KLK7 zymogen act -4.8, ADAM17 inh -74.7, PLC-beta3 inh -50.8, ADAM10 inh -205.0 and PLC-gamma1 inh -42.7.
Screening S=C(Nc1cccnc1)N1CCN(c2ccccc2Cl)CC1 returned KLK7 zymogen act 0.9, ADAM17 inh -0.6, PLC-beta3 inh -4.5, ADAM10 inh -2.3 and PLC-gamma1 inh 0.0.
COC(=O)c1ccc(=O)c2nc3/c(=C/O)c(O)cc(=O)c3[nH]c12 was read as KLK7 zymogen act -0.5, ADAM17 inh 5.9, PLC-beta3 inh 7.9, ADAM10 inh -0.2 and PLC-gamma1 inh 10.9*.
For CO/N=C/c1ccc(N2CCN(C(=O)c3ccc(Cl)cc3Cl)CC2)c([N+](=O)[O-])c1 the results were KLK7 zymogen act 0.6, ADAM17 inh 6.8, PLC-beta3 inh 1.6, ADAM10 inh 20.0* and PLC-gamma1 inh 7.7.
For Cc1ccc(-n2ncc(C(=O)Nc3cc(Cl)ccc3Cl)c2C2CCNCC2)cc1 the results were KLK7 zymogen act -0.1, ADAM17 inh -3.5, PLC-beta3 inh -1.6, ADAM10 inh -3.6 and PLC-gamma1 inh -0.6.
O=C(NCC(c1ccco1)N1CCN(c2ccccc2F)CC1)C(=O)NC1CCCCC1 (stereo not given) was read as KLK7 zymogen act 0.4, ADAM17 inh 5.6, PLC-beta3 inh 2.0, ADAM10 inh -0.9 and PLC-gamma1 inh 9.5*.
`Oc1ccc(C[C@H]2CN([C@@H](Cc3ccccc3)CN3CCC[C@@H]3CN3C(=S)NC[C@@H]3Cc3ccccc3)C(=S)N2CC2CCCCC2)cc1` gave KLK7 zymogen act -0.2, ADAM17 inh 1.6, PLC-beta3 inh 0.2, ADAM10 inh -16.9 and PLC-gamma1 inh 4.2.
`CCOC(=O)c1csc(-c2ccc(OC)c(OC)c2)n1` gave KLK7 zymogen act 0.5, ADAM17 inh -1.1, PLC-beta3 inh -0.9, ADAM10 inh -1.2 and PLC-gamma1 inh -1.9.
Screening C[C@@]12C(=O)N(CC3CCCO3)CC(=O)N1[C@H]1c3cc(Cl)ccc3OC[C@@H]1[C@@H]2c1ccccc1 (stereo not given in full) returned KLK7 zymogen act 0.3, ADAM17 inh 3.2, PLC-beta3 inh 0.6, ADAM10 inh 10.6 and PLC-gamma1 inh 10.4*.
